# Target: PUM1 PUF domain R3-GPR (Homo sapiens, UniProt Q14671 828-1176, C935G;R936P;Q939R)
# Assay: yeast three-hybrid, YBZ-1, SC-Leu-His + 0.5 mM 3-AT, 4 days
# Settings: tags: N-Gal4 AD-HA kept; label: inside an RPR1-promoter hybrid RNA with tandem MS2 sites; ssRNA
# How it was run: (§1)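 The interaction score is the log change in variant frequency from input to selection. Scores were computed in log2 with a pseudocount of 1 for absent variants, using Illumina sequencing of PCR-amplified repeat regions. The input came from four days on SC-Leu and the selection from four days on SC-Leu-His + 0.5 mM 3-AT. The cells were strain YBZ-1 (LexA–MS2 coat fusion, HIS3 reporter) co-expressing Pumilio-1 PUF domain libraries and matching RNA elements from a centromeric plasmid.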
# PUM1 PUF domain R3-GPR, sequence (Q14671 828-1176 C935G/R936P/Q939R): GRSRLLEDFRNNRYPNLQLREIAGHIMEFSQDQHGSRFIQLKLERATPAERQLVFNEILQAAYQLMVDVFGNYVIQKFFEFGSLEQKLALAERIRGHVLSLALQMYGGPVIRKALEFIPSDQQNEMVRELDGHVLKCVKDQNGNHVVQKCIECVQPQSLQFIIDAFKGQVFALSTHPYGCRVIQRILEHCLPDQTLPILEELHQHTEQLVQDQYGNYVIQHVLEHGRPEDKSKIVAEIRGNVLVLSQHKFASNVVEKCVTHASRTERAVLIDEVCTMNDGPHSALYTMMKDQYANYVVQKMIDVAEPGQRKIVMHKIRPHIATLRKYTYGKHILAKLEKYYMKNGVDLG
row,Sequence,binding signal
1,GGCUAGAACUAGUGGAUCCCCCGGCGCCCGGCGGCUCGAGCCCGGGUAAGUGUAAAUAGUCUGCAUGCCGCCGGGCGCCAUGCCUGCAGGUCGACUCUAGAAAACAUG,0.81 log2 enrichment (interaction score)
2,GGCUAGAACUAGUGGAUCCCCCGGCGCCCGGCGGCUCGAGCCCGGGUAAGUGUAACUAGUCUGCAUGCCGCCGGGCGCCAUGCCUGCAGGUCGACUCUAGAAAACAUG,1.8 log2 enrichment (interaction score)
3,GGCUAGAACUAGUGGAUCCCCCGGCGCCCGGCGGCUCGAGCCCGGGUAAGUGUAAUUAGUCUGCAUGCCGCCGGGCGCCAUGCCUGCAGGUCGACUCUAGAAAACAUG,3.57 log2 enrichment (interaction score)
4,GGCUAGAACUAGUGGAUCCCCCGGCGCCCGGCGGCUCGAGCCCGGGUAAGUGUAAGUAGUCUGCAUGCCGCCGGGCGCCAUGCCUGCAGGUCGACUCUAGAAAACAUG,1.82 log2 enrichment (interaction score)

# Target: PUM1 PUF domain R3-IWG (Homo sapiens, UniProt Q14671 828-1176, C935I;R936W;Q939G)
# Assay: as above
# Settings: tags: N-Gal4 AD-HA kept; label: inside an RPR1-promoter hybrid RNA with tandem MS2 sites; ssRNA
# How it was run: as §1
# PUM1 PUF domain R3-IWG, sequence (Q14671 828-1176 C935I/R936W/Q939G): as the sequence (Q14671 828-1176 C935G/R936P/Q939R) above, with G108I, P109W, R112G counted along it
row,Sequence,binding signal
1,GGCUAGAACUAGUGGAUCCCCCGGCGCCCGGCGGCUCGAGCCCGGGUAAGUGUAAAUAGUCUGCAUGCCGCCGGGCGCCAUGCCUGCAGGUCGACUCUAGAAAACAUG,5.45 log2 enrichment (interaction score)
2,GGCUAGAACUAGUGGAUCCCCCGGCGCCCGGCGGCUCGAGCCCGGGUAAGUGUAAUUAGUCUGCAUGCCGCCGGGCGCCAUGCCUGCAGGUCGACUCUAGAAAACAUG,3.86 log2 enrichment (interaction score)
3,GGCUAGAACUAGUGGAUCCCCCGGCGCCCGGCGGCUCGAGCCCGGGUAAGUGUAAGUAGUCUGCAUGCCGCCGGGCGCCAUGCCUGCAGGUCGACUCUAGAAAACAUG,5.3 log2 enrichment (interaction score)

# Source: publication PMC8384837, “Expanding the binding specificity for RNA recognition by a PUF domain”
